DAX1 inh-1: DAX1 (NR0B1) inhibition, primary screen. HEK293T StAR-luciferase reporter, SF-1/DAX-1 repression relief. 1.1% of 370,000 active. inhibition, % at 6.8 µM;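 active = inhibition above the mean over all tested compounds plus 3 SD, cut at about 3.6% in these data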;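 note: 0% = DAX-1 cells with DMSO and 100% = cells lacking DAX-1 with DMSO; higher inhibition means more luminescence from relief of DAX-1 repression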
hcDAF-12 act: activates DAF-12 receptor from parasite H. contortus; HEK293 hcDAF-12 lit1-tk-luc reporter, luminescence; 0% DMSO, 100% Δ7-dafachronic acid; activation, % at 6.8 µM; 1.4% of 370,000 active; AID 652067;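 active = activation above the mean of all tested compounds plus 3 SD, cut at about 5.5% in these data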;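 note: 100% = response to 3 µM Δ7-dafachronic acid high control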
hgDAF-12 ag: hgDAF-12 agonism, primary luciferase screen | HEK293 GAL4-hgDAF12 UAS-luciferase reporter, agonist luminescence; normalized to butyrate control | activation, % at 6.8 µM | AID 687014 | 1.8% of 370,000 active;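 active = activation above a cutoff set at the mean of all screened compounds plus 3 SD, cut at about 10% in these data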;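 note: 0% = DMSO wells and 100% = sodium butyrate wells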
ssDAF-12 act: activates DAF-12 receptor from parasite S. stercoralis; HEK293 ssDAF-12/GRIP1 lit1-tk-luc reporter, luminescence; % of 3 µM dafachronic acid response; activation, % at 6.8 µM; 1% of 370,000 active;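 active = activation above the mean over all tested compounds plus 3 SD, cut at about 0.9% in these data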;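 note: 0% = DMSO-only wells and 100% = 3 µM delta7-dafachronic acid wells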
SMARCA2 activ: increases SMARCA2 function in MMTV reporter cells; MG213 cells, MMTV-luciferase reporter, dexamethasone, overnight; activation, % at 9.1 µM; 1% of 370,000 active; AID 652017; in the data active = activation above about 7.8%;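 note: 0% = vehicle wells and 100% = reference activator wells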
DAX1 inh-2: NR0B1 (DAX1) inhibition; HEK293 Gal4-DAX1 luciferase reporter, luminescence; inhibition, % at 6.75 µM; AID 504766; 0.99% of 340,000 active; P51843;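 active = inhibition above the mean over all tested compounds plus 3 SD, cut at about 4.2% in these data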;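 note: 0% = DAX1-transfected cells with DMSO and 100% = empty-vector control cells with DMSO; inhibition shows as a rise in luminescence from relieved DAX1 repression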
LXR ag: LXR-beta agonism as hcDAF-12 counter-screen; shares compounds with hcDAF-12 act; HEK293 Gal4-LXR tk-luc reporter, luminescence, 24 h; normalized: DMSO 0%, positive control 100%; activation, % at 6.8 µM; 3,400 tested, under 10 active;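 active = mean percent activation of the reporter above a cutoff set as the average over tested compounds plus their standard deviation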
Target sequence (P55055 whole entry, looked up, the tested form may be a part): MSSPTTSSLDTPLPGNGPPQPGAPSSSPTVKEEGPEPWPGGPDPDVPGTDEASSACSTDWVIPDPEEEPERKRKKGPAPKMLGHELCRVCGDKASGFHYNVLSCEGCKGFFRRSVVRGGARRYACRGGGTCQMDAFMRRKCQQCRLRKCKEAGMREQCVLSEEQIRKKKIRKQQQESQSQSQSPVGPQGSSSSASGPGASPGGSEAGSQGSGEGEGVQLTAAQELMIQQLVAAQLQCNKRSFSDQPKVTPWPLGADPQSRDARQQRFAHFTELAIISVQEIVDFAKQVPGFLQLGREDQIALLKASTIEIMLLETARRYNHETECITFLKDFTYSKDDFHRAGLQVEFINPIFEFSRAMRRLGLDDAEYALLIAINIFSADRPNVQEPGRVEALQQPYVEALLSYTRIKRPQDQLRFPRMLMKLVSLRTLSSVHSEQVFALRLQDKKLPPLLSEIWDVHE
hcDAF12 ag: confirmation of H. contortus DAF-12 agonists. shares compounds with hcDAF-12 act. HEK293 hcDAF-12 lit1-tk-luc reporter, luminescence; % of Δ7-dafachronic acid response. activation, % at 6.8 µM. 61% of 3,400 active. AID 743032;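 active = mean activation across triplicate tests above the threshold derived from the earlier primary screen, cut at about 5.5% in these data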;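 note: 0% = DMSO only wells and 100% = 3 µM Δ7-dafachronic acid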
* = called active by the depositor; . = no result given. Hits are enriched below; roughly 4.8% of the tested compounds scored in any of these assays.

SMILES	DAX1 inh-1	hcDAF-12 act	hgDAF-12 ag	ssDAF-12 act	SMARCA2 activ	DAX1 inh-2	LXR ag	hcDAF12 ag
COc1ccccc1C(=O)NNC(=O)c1ccccc1	2	10*	7	1.0*	8	6.0*	1	11*
COc1cc(NC(=O)c2cc(CC(C)C)on2)c(OC)cc1Cl	0	4	2	1	-2	0	.	.
Cc1ccc2[nH]c(=O)c(C(c3nnnn3C3CCCC3)N3CCCc4ccccc43)cc2c1 (stereo not given)	1	6.7*	2	0	-1	0	0	4
CCN1CCCC1CNC(=O)c1cc2ccc(OC)cc2[nH]1 (stereo not given)	1	6.6*	3	0	3	0	0	2
O=C(Nc1nc(-c2cccs2)c(-c2cccs2)s1)C1CCCC1	0	8.1*	5	-1	1	-1	0	1
CCN1C(=O)NC(c2ccccc2)(c2ccccc2)C1=O	1	-1	-2	0	-4	-1	.	.
COc1ccc(-c2[nH]ncc2CN2CCCO2)cc1F	0	-1	1	-2	-1	1	.	.
O=C(O)c1ccccc1Nc1cccc(OCc2ccc3ccccc3n2)c1	1	6.6*	3	-1	2	0	0	1
COc1cc(C(=O)N2CCC(N3CCN(C)CC3)CC2)ccc1Nc1ncc2c(n1)N(C)c1ccccc1C(=O)N2C	3.7*	6.8*	-5	0	8	.	0	6.4*
CCOC(=O)c1[nH]c2ccc(Br)cc2c1NC(=O)CNC	0	9.9*	2	0	-6	1	0	5
COc1ccc(C(=O)Nc2cccc(-c3nc4ncccc4o3)c2C)cc1OC	0	-1	1	-1	2	0	.	.
COc1ccc(-c2cc(-c3ccc(C)cc3)n[nH]2)c(O)c1	4	6.9*	13*	0	0	5.8*	1	2
O=C(COC(=O)c1cccc(-n2cnnn2)c1)c1ccc(F)cc1	4	3	5	0	2	-1	.	.
CC(=O)n1nc(-c2ccccc2)cc1-c1ccccc1	1	14*	12*	1.6*	1	4.6*	1	16*
O=C(NCCCN1CCOCC1)c1ccc(Cl)c([N+](=O)[O-])c1	0	-1	3	-1	-1	.	.	.
NC(=O)C1CC(=O)N(c2ccc(OCc3ccccc3Cl)cc2)C1 (stereo not given)	0	7.3*	6	0	2	-1	0	0
Fc1ccc2[nH]c3c(N4CCc5ccccc5C4)ncnc3c2c1	-2	-6	-9	-3	-5	.	.	.
Cc1cc2c([nH]c3ccccc32)c(C)n1	0	-1	3	0	-2	4	.	.
O=C(CN(c1ccccn1)S(=O)(=O)c1ccc(F)cc1)Nc1ccccc1	0	0	2	-1	2	2	.	.
O=c1[nH]cc(-c2ccc(Br)cc2)n1Cc1ccccc1	0	0	-1	-1	-3	-1	.	.
NC(=O)CC(NSc1ccccc1[N+](=O)[O-])C(=O)O (stereo not given)	0	5	0	-1	0	2	.	.
Cc1cc(C)cc(C(=O)Oc2cc(C)[nH]c(=O)c2[N+](=O)[O-])c1	0	8.5*	0	-1	-1	1	0	1
O=C(CCN1C(=O)c2ccccc2S1(=O)=O)Nc1cccc2ccccc12	1	-1	0	-1	-3	3	.	.
COc1ccccc1C(=O)N/N=C(\C)CC(=O)Nc1ccc(Cl)cn1	2	6.6*	5	0	1	3	0	3
CCOC(=O)C1CCN(C(c2cc3ccc(C)cc3[nH]c2=O)c2nnnn2C2CCCCC2)CC1 (stereo not given)	0	0	-1	-1	2	-1	.	.
CN1CCC(=NNC(=O)C(=O)NC(C)(C)C)CC1	0	1	3	-1	1	1	.	.
Cn1c(C(C#N)C(=O)c2ccco2)nc2ccccc21 (stereo not given)	2	7.2*	4	1	3	1	0	9.6*

Screening data (PubChem)
